Reference: PubChem BioAssay (NCI)
Compounds without any hit were thinned out: in the full panel of roughly 79,000, 15% have a hit. Active and inactive are the calls of the source. No stated cut-off is given here; in the data, active means growth inhibition above about 70%; inactive means the rest.

Columns and labels:
[1] = NCI Yeast Anticancer Drug Screen. Data for the rad52 strain (AID 147);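 further: 0% = growth of vehicle-treated control cultures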; conditions: S. cerevisiae rad52 mutant growth inhibition, active compounds read high
Outline: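 Compounds are applied to a genetically defined yeast strain lacking normal DNA damage repair, and inhibition of growth is expressed relative to cultures given vehicle only.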

[2] = NCI Yeast Anticancer Drug Screen. Data for the wt1 strain (AID 149);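 further: 0% = growth of vehicle-treated wt1 cultures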; conditions: S. cerevisiae wt1 strain (SPY 50644) growth inhibition, active compounds read high
Outline: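 Each compound is tested on wt1 yeast and the loss of growth versus vehicle gives the inhibition value.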

[3] = NCI Yeast Anticancer Drug Screen. Data for the rad50EPP+ strain (AID 151);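 further: 0% = growth of vehicle-treated control cultures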; conditions: S. cerevisiae rad50 mutant strain, active compounds read high
Outline: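 Compounds were applied to the rad50EPP+ yeast strain, which bears a defined DNA repair alteration, and growth inhibition was determined relative to vehicle-treated cultures.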

[4] = NCI Yeast Anticancer Drug Screen. Data for the mgt1 strain (AID 153); conditions: S. cerevisiae mgt1 mutant growth inhibition, active compounds read high
Outline: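 Strain: mgt1 yeast, one of a set carrying defined DNA damage repair or cell cycle control alterations. Compound-treated growth compared with vehicle.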

[5] = NCI Yeast Anticancer Drug Screen. Data for the rad50 strain (AID 155);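 further: 0% = growth of vehicle-only cultures of the same strain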; conditions: S. cerevisiae rad50 strain growth inhibition, active compounds read high
Outline: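 Vehicle-treated cultures provide the reference for the growth inhibition reported for compound-exposed, repair-deficient yeast.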

[6] = NCI Yeast Anticancer Drug Screen. Data for the mec2-1 strain (AID 157); conditions: S. cerevisiae mec2-1 strain, active compounds read high
Outline: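 Strain: mec2-1 (DNA repair/cell cycle alteration). Compound exposure, then growth measured; inhibition expressed relative to vehicle.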

[7] = NCI Yeast Anticancer Drug Screen. Data for the rad14 strain (AID 159);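 further: 0% = growth of vehicle-treated control cultures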; conditions: S. cerevisiae rad14 strain growth inhibition, active compounds read high
Outline: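 Inhibition of growth is reported for a repair-deficient yeast mutant following compound treatment, calculated relative to cultures that received vehicle.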

[8] = NCI Yeast Anticancer Drug Screen. Data for the sgs1 mgt1 strain (AID 161);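 further: 0% = growth of cultures given vehicle only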; conditions: S. cerevisiae sgs1 mgt1 strain, active compounds read high
Outline: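 Mutant yeast exposed to compound; growth scored against vehicle-only wells.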

[9] = NCI Yeast Anticancer Drug Screen. Data for the CLN2oe strain (AID 163);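 further: 0% = growth of vehicle-only control cultures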; conditions: S. cerevisiae CLN2oe strain, active compounds read high
Outline: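 Growth of a genetically modified yeast strain is measured after compound exposure and compared with cultures given vehicle alone.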

[10] = NCI Yeast Anticancer Drug Screen. Data for the cln2 rad14 strain (AID 165);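 further: 0% = growth equal to vehicle treated cultures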; conditions: S. cerevisiae cln2 rad14 strain, active compounds read high
Outline: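 Compounds are applied to the cln2 rad14 yeast strain, and growth is then compared with that of vehicle-treated cultures to give inhibition.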

[11] = NCI Yeast Anticancer Drug Screen. Data for the bub3 strain (AID 167); conditions: S. cerevisiae bub3 mutant strain, active compounds read high
Outline: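 Mutant yeast screening strain plus compound; vehicle-treated cultures serve as the 0% inhibition reference.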

[12] = NCI Yeast Anticancer Drug Screen. Data for the wt2 strain (AID 169); conditions: S. cerevisiae wt2 strain growth inhibition, active compounds read high
Outline: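 This strain belongs to a panel of yeast strains with defined genetic alterations in DNA damage repair or cell cycle control. Compounds are applied, and growth inhibition is measured against vehicle-treated cultures.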

[13] = NCI Yeast Anticancer Drug Screen. Data for the mlh1 strain (AID 171);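 further: 0% = growth of vehicle-treated control cultures of the same strain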; conditions: S. cerevisiae mlh1 strain growth inhibition, active compounds read high
Outline: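 Growth of the mutant yeast strain after compound exposure, expressed as inhibition relative to vehicle-only controls.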

[14] = NCI Yeast Anticancer Drug Screen. Data for the sgs1 strain (AID 173);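 further: 0% = growth of vehicle-only control cultures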; conditions: S. cerevisiae sgs1 mutant, active compounds read high
Outline: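 Growth of a yeast strain bearing a defined genetic alteration is measured after compound treatment. Inhibition is expressed relative to vehicle-only controls.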

[15] = NCI Yeast Anticancer Drug Screen. Data for the mlh1 rad18 strain (AID 175); conditions: S. cerevisiae mlh1 rad18 strain growth inhibition, active compounds read high
Outline: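 Read-out is yeast growth inhibition, calculated against vehicle-only controls. The compound was applied to a strain engineered with DNA damage repair alterations.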

[16] = NCI Yeast Anticancer Drug Screen. Data for the rad18 strain (AID 177); conditions: S. cerevisiae rad18 mutant growth inhibition, active compounds read high
Outline: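 Growth of the mutant yeast strain after compound exposure, normalised to vehicle-only cultures.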

[17] = at 5.0 µM (retest, dose inferred, filed as 0.5)
[18] = at 50.0 µM (retest, dose inferred, filed as 5.0)

Measured: growth inhibition

CN(C)CCCn1c2c3ccccc3ccc2c2oc(=O)c3ccccc3c21
active: [1]; at 11.0 µM 86% | [1]; at 33.0 µM 97% | [1]; at 100.0 µM 98% | [2]; at 33.0 µM 84% | [2]; at 100.0 µM 97% | [3]; at 11.0 µM 95% | [3]; at 33.0 µM 98% | [3]; at 100.0 µM 98% | [4]; at 33.0 µM 92% | [4]; at 100.0 µM 98% | [5]; at 11.0 µM 91% | [5]; at 33.0 µM 97% | [5]; [18] 98% | [5]; at 50.0 µM 99% | [5]; at 100.0 µM 98% | [6]; at 33.0 µM 88% | [6]; [18] 98% | [6]; at 50.0 µM 98.8% | [6]; at 100.0 µM 96% | [7]; at 33.0 µM 83% | [7]; at 100.0 µM 98% | [8]; [18] 75% | [8]; at 50.0 µM 98.7% | [9]; at 33.0 µM 86% | [9]; at 100.0 µM 97% | [10]; [18] 97% | [10]; at 50.0 µM 98.4% | [11]; at 33.0 µM 87% | [11]; [18] 98% | [11]; at 50.0 µM 99.2% | [11]; at 100.0 µM 98% | [12]; at 33.0 µM 93% | [12]; at 100.0 µM 97% | [13]; at 33.0 µM 90% | [13]; at 100.0 µM 98% | [14]; at 33.0 µM 85% | [14]; at 100.0 µM 96% | [15]; [18] 98% | [15]; at 50.0 µM 99.2% | [16]; at 33.0 µM 93% | [16]; at 100.0 µM 98%
inactive: [1]; at 1.2 µM 3% | [1]; at 3.7 µM 33% | [2]; at 1.2 µM -10% | [2]; at 3.7 µM -7% | [2]; at 11.0 µM 26% | [3]; at 1.2 µM 13% | [3]; at 3.7 µM 58% | [4]; at 1.2 µM 13% | [4]; at 3.7 µM 33% | [4]; at 11.0 µM 53% | [5]; at 1.2 µM 0% | [5]; at 3.7 µM 45% | [5]; [17] 22% | [6]; at 1.2 µM 0% | [6]; at 3.7 µM 28% | [6]; [17] 21% | [6]; at 11.0 µM 48% | [7]; at 1.2 µM -6% | [7]; at 3.7 µM 10% | [7]; at 11.0 µM 30% | [8]; [17] -9% | [9]; at 1.2 µM 3% | [9]; at 3.7 µM 14% | [9]; at 11.0 µM 44% | [10]; [17] -17% | [11]; at 1.2 µM 20% | [11]; at 3.7 µM 11% | [11]; [17] 12% | [11]; at 11.0 µM 23% | [12]; at 1.2 µM -22% | [12]; at 3.7 µM -9% | [12]; at 11.0 µM 50% | [13]; at 1.2 µM 22% | [13]; at 3.7 µM 30% | [13]; at 11.0 µM 53% | [14]; at 1.2 µM 0% | [14]; at 3.7 µM -2% | [14]; at 11.0 µM 34% | [15]; [17] -1% | [16]; at 1.2 µM -10% | [16]; at 3.7 µM -2% | [16]; at 11.0 µM 47%

O=C1c2ccccc2N2OC3(N4CCCC4)CCCCC3C12c1ccccc1 (stereo unspecified)
active: [1]; at 100.0 µM 98% | [2]; at 100.0 µM 98% | [3]; at 100.0 µM 99% | [4]; at 100.0 µM 98% | [5]; at 50.0 µM 84.6% | [5]; at 100.0 µM 97% | [6]; at 100.0 µM 98% | [7]; at 100.0 µM 98% | [8]; at 50.0 µM 74.7% | [9]; at 100.0 µM 98% | [11]; [18] 92% | [11]; at 50.0 µM 79.7% | [11]; at 100.0 µM 98% | [12]; at 100.0 µM 88% | [13]; at 100.0 µM 98% | [14]; at 100.0 µM 98% | [16]; at 100.0 µM 98%
inactive: [1]; at 1.2 µM -4% | [1]; at 3.7 µM 1% | [1]; at 11.0 µM 10% | [1]; at 33.0 µM 17% | [2]; at 1.2 µM 6% | [2]; at 3.7 µM -9% | [2]; at 11.0 µM 16% | [2]; at 33.0 µM 36% | [3]; at 1.2 µM -33% | [3]; at 3.7 µM -38% | [3]; at 11.0 µM -28% | [3]; at 33.0 µM 35% | [4]; at 1.2 µM -18% | [4]; at 3.7 µM -7% | [4]; at 11.0 µM -24% | [4]; at 33.0 µM -13% | [5]; at 1.2 µM 5% | [5]; at 3.7 µM -5% | [5]; [17] -35% | [5]; at 11.0 µM 7% | [5]; at 33.0 µM 19% | [5]; [18] -14% | [6]; at 1.2 µM -19% | [6]; at 3.7 µM -7% | [6]; [17] 1% | [6]; at 11.0 µM -25% | [6]; at 33.0 µM -1% | [6]; [18] 23% | [6]; at 50.0 µM 24.9% | [7]; at 1.2 µM -23% | [7]; at 3.7 µM -20% | [7]; at 11.0 µM -27% | [7]; at 33.0 µM -17% | [8]; [17] -9% | [8]; [18] -18% | [9]; at 1.2 µM -9% | [9]; at 3.7 µM -12% | [9]; at 11.0 µM -10% | [9]; at 33.0 µM 4% | [10]; [17] 16% | [10]; [18] 33% | [10]; at 50.0 µM 1.8% | [11]; at 1.2 µM -19% | [11]; at 3.7 µM -13% | [11]; [17] -6% | [11]; at 11.0 µM -2% | [11]; at 33.0 µM 40% | [12]; at 1.2 µM -18% | [12]; at 3.7 µM -17% | [12]; at 11.0 µM -14% | [12]; at 33.0 µM -8% | [13]; at 1.2 µM -46% | [13]; at 3.7 µM -44% | [13]; at 11.0 µM -41% | [13]; at 33.0 µM -10% | [14]; at 1.2 µM -1% | [14]; at 3.7 µM 5% | [14]; at 11.0 µM 7% | [14]; at 33.0 µM 61% | [15]; [17] -33% | [15]; [18] 35% | [15]; at 50.0 µM 18.8% | [16]; at 1.2 µM -9% | [16]; at 3.7 µM -7% | [16]; at 11.0 µM -7% | [16]; at 33.0 µM 15%
